According to PubChem BioAssay (Tox21):
Inconclusive results are not listed. Entries that show only a call come without a potency. Values without a mark were called inactive. Calls of active or inactive are those of the source. Calls follow the shape of the full dose curve.

Experiment: p53 small molecule agonists, cell-based qHTS assay with human liver microsomes (AID 1963577);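 also: p53 response element beta-lactamase reporter cells with liver microsomes plus NADPH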
Settings: HCT-116 p53RE-bla with human liver microsomes, ratio, 16 h; series mostly up to 66 µM
Source text: National Center for Advancing Translational Sciences [NCATS]
Division of Preclinical Innovation [DPI]
U.S. Environmental Protection Agency [EPA]
National Institutes of Environmental Health Sciences [NIEHS]
National Toxicology Program [NTP]
U.S. Food and Drug Administration [FDA]
p53, a tumor suppressor protein, is activated following cellular insult, including DNA damage and other cellular stresses. The activation of p53 regulates cell fate by inducing DNA repair, cell cycle arrest, apoptosis, or cellular senescence. The activation of p53, therefore, is a good indicator of DNA damage and other cellular stresses. […] The activation of the reporter gene under culture conditions can be detected by fluorescence intensity.
Tox21 Assay Protocol Summary:
The p53RE-bla cells were dispensed at 4,000cells/3ul/well in 1536-well black-clear bottom plates. After the assay plates were incubated at 37 C, 5% CO2 incubator for 5 hours, 23 nL of compounds dissolved in DMSO, positive controls or DMSO only was transferred to the assay plate. Following compound addition, 3 uL of human liver microsomes (XenoTech, Kansas City, KS) at final concentration of 0.5 mg/mL and 1uL of Beta-Nicotinamide adenine dinucleotide 2-phosphate (NADPH) at final concentration of 0.5 mg/mL were transferred to the assay plate. The plates were incubated at 37 C for 16 hours. 1 uL of LiveBLAzer detection mixture was added to each well and the plates were incubated at room temperature in the dark for 2 h.

| Structure (SMILES) | Potency | activation |
| --- | --- | --- |
| O=C(OC1C[C@H]2CC[C@@H](C1)[N+]21CCCC1)C(O)(c1ccccc1)c1ccccc1 (stereo not given in full) | inactive | – |
| CCOC(=O)N1CCC(n2c(=O)[nH]c3cc(Cl)ccc32)CC1 | inactive | – |
| Cc1nc2ccc(Cl)cc2[nH]1 | inactive | – |
| CCCOc1ccccc1-c1nc2n[nH]nc2c(=O)[nH]1 | inactive | – |
| CC(=O)OC(C)(C)Cc1ccccc1 | inactive | – |
| C/C(=N\[Si](C)(C)C)O[Si](C)(C)C | inactive | – |
| CCCCCCCC(C)=O | inactive | – |
| Cn1c(=O)[nH]c2ncn(C)c2c1=O | inactive | – |
| C=C(C)C(=O)OCC[N+](C)(C)C | inactive | – |
| Nc1ccc(C(=O)NCC(=O)O)cc1 | inactive | – |
| CCCOC(=O)c1ccc(N)cc1 | inactive | – |
| CC(C)CCCC(C)(C)O | inactive | – |
| C=CC(=O)OCC(O)COc1ccccc1 (stereo not given) | inactive | – |
| CNC(=O)c1ccccc1Sc1ccc2c(/C=C/c3ccccn3)n[nH]c2c1 | inactive | – |
| CC(C)(O)CCc1ccccc1 | inactive | – |
| O=C(O)CP(=O)(O)O | inactive | – |
| N#C[C@@H]1CC(F)(F)CN1C(=O)CNC1CC2CCC(C1)N2c1ncccn1 (stereo not given in full) | inactive | – |
| CC(C)(C)NC[C@H](O)COc1cccc2c1CCCC2=O | inactive | – |
| CCCCOc1cc(C(=O)OCCN(CC)CC)ccc1N | inactive | – |
| FC(F)(F)c1ccc(Cl)cc1Cl | inactive | – |

| Structure (SMILES) | Potency | activation |
| --- | --- | --- |
| CCOC(=O)O[C@H](C)OC(=O)c1ccc2c(c1)cc(C(=O)NC1CCN(C(C)C)CC1)n2Cc1cc(-c2ccc(Cl)s2)on1 | inactive | – |
| CCOC(=O)C1=NOC(c2ccccc2)(c2ccccc2)C1 | inactive | – |
| C1=C\CC/C=C\CC/1 | inactive | – |
| C=COCC1CCC(COC=C)CC1 (stereo not given) | inactive | – |
| Cc1cc(C(=O)O)ccc1[N+](=O)[O-] | inactive | – |
| O=C(c1ccccc1)c1cccc(O)c1 | inactive | – |
| N[C@H]1CN(c2c(F)cc3c(=O)c(C(=O)O)cn(C4C[C@H]4F)c3c2Cl)CC12CC2 (stereo not given in full) | inactive | – |
| CC(COC(C)(C)C)OCCCO (stereo not given) | inactive | – |
| COC(=O)CCCCC(CCSS/C(CCO)=C(\C)N(C=O)Cc1cnc(C)nc1N)SC(C)=O (stereo not given) | inactive | – |
| COc1ccc2[nH]c(S(=O)Cc3ncc(C)c(OC)c3C)nc2n1 (stereo not given) | inactive | – |
| OCCNCc1ccccc1 | inactive | – |
| CCCCCCCCCCCCCC=O | – | 0.781% [at 5.99 µM] |
| O=[N+]([O-])c1c(Cl)cc(Cl)cc1Cl | inactive | – |
| CC(CN1CC(=O)NC(=O)C1)N1CC(=O)NC(=O)C1 (stereo not given) | inactive | – |
| ONc1ccccc1 | inactive | – |
| Nc1cccc(S(=O)(=O)O)c1 | inactive | – |
| Oc1ccc(Oc2ccccc2)cc1 | inactive | – |
| COc1cc(C(=O)NS(=O)(=O)c2ccccc2C)ccc1Cc1cn(C)c2ccc(NC(=O)OC3CCCC3)cc12 | inactive | – |
| CCCCCCCCCCc1ccccc1 | inactive | – |
| CC(=O)Nc1ccc(C)cc1C | inactive | – |
